Experimental data taken from ChEMBL document CHEMBL3988442, “University of Dundee, Small-Polar-MMV Screening Library” (2021).

Tests used:
[1] = target: T1, Aspartate--tRNA(Asp/Asn) ligase (Mycobacterium tuberculosis (strain ATCC 25618 / H37Rv)) (UniProt P9WFW3); assay: Assay for Asp RNA synthetase-1 from Mycobacterium tuberculosis; type: functional; set-up: scale not given: direction of the effect not stated beside the values; conditions: 30 µM; further: in the data most compounds retested in dose-response had high values
T1 sequence (whole entry): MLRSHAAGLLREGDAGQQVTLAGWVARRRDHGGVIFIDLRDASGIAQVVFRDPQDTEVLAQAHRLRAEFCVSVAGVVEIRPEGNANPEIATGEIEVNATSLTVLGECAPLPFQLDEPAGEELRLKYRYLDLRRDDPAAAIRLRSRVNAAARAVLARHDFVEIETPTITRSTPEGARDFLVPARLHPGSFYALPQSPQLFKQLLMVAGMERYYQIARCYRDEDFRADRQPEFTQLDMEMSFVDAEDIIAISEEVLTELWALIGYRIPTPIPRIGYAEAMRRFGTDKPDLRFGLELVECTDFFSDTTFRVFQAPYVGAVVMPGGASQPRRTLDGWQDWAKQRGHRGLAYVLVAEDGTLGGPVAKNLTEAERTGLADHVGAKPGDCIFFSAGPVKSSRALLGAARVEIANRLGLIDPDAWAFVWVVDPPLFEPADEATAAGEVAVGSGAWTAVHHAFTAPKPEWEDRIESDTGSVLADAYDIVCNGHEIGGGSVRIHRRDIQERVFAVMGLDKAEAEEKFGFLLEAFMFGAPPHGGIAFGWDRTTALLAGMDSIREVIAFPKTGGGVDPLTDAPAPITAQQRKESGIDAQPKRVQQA

[2] = target: Shiga toxin 2 (Escherichia coli O157:H7) (UniProt P09385+P09386); assay: E. coli 0.157:H7 Shiga Toxin SOP - stx2 screening assay; type: functional; set-up: scale not given: direction of the effect not stated beside the values; conditions: 30 µM

Compound	Percent Effect [1] [%]	Percent Effect [2] [%]
CCc1ncncc1C(=O)N1CCOC(c2nc(C)n[nH]2)C1 (stereo not drawn)	-4.06	0.443
Cc1nccn1C1CCCN(C(=O)c2ccc3c(c2)nnn3C)C1 (stereo not drawn)	-1.94	16.2
O=C(NCCc1ccccn1)NC1CCN(c2ncccn2)CC1	1.19	-12.3
COc1ccc(-c2nnc(SCC(=O)NCC(C)C)[nH]2)c(OC)c1	6.14	6.1
CC(C)Cc1noc(CN2CCOC(Cn3cncn3)C2)n1 (stereo not drawn)	1.02	16.9
CCn1cc(NC(=O)CCc2ccc3c(c2)OCCCO3)cn1	-3.45	-47.1
Cc1cccc(NS(=O)(=O)c2cc(C(=O)O)oc2C)c1Cl	-1.97	8.36
Cc1cc(C(=O)NCc2ccnc(N(C)C)c2)c(C)o1	5.55	-9.84
N#Cc1ccc(CNC(=O)NC2CCN(CC(F)F)CC2)cc1	-4.22	-8.96
O=C(c1ccsc1)N1C[C@@H]2C[C@@H](c3nnc(C4CC4)o3)O[C@@H]2C1	6.08	-18.3
O=C(CC1CCCCC1)N1CCN(C(=O)NCc2ccccn2)CC1	2.1	20.8
COc1cc(CNCc2ccnc(N3CCOCC3)c2)cc(Cl)c1OC	6.73	24.1
Cn1cc(C2CCCN2C(=O)Cc2n[nH]c3ccccc23)cn1 (stereo not drawn)	-9.51	-33.7
CS(=O)(=O)c1ccc(NC(=O)N2CCc3sccc3C2)cn1	5.08	-38
Cc1ccc(C(=O)NS(=O)(=O)c2cc(Cl)ccc2Cl)c(=O)[nH]1	0	-9.88
CCc1nc(C)c([C@H]2CN(C)C[C@@H]2C(=O)NCCc2cnccn2)[nH]1	-1.15	-9.87
O=C(c1ccsc1)N1CCc2c(CNc3ncccn3)n[nH]c2C1	-0.641	-33.5
CC(NC(=O)N1CCCN(Cc2cccs2)CC1)c1cccnc1 (stereo not drawn)	-7.21	15.3
N#Cc1ccc(C(=O)NCCCNc2ccc(C(F)(F)F)cn2)cc1	-4.52	28.9
NC(=O)c1ccc(N2CCCCC2)c(NC(=O)c2cncc(Br)c2)c1	13.7	-52.6
Cn1ncc2c1CCCC2NCc1cc(Br)cs1 (stereo not drawn)	-1.12	7.1
CC(C)C(Sc1nnnn1-c1ccccc1)C(=O)NCc1cccnc1 (stereo not drawn)	1.64	8.76
COCCN1CCCC(O)(CN2CCN(c3ncccc3C)CC2)C1=O (stereo not drawn)	5.57	-7.55
CCCn1c(C)cc(C(=O)CN2C(=O)c3ccccc3CS2(=O)=O)c1C	0.257	-23.8
O=C(NCc1ccccc1F)N1CCC(C2OCCO2)CC1	-2.61	-12.8

Compound	Percent Effect [1] [%]	Percent Effect [2] [%]
CSCC[C@H](N)C(=O)NCc1cc2n(n1)CCCN(C1CCCCC1)C2	-6.77	5.19
Cc1ncsc1C(=O)NCCSCc1cccs1	2.21	-24.7
CCn1cc2c(n1)CN(Cc1ccoc1)CC2COCC1CC1 (stereo not drawn)	-4.69	13.8
O=S(=O)(NC1=NCN(CCc2cccs2)CN1)c1ccccc1	-3.8	-12.6
CN(C)Cc1nc(C(C)(C)NC(=O)C2CC(=O)N(CC3CC3)C2)no1 (stereo not drawn)	-5.01	25.1
Cc1nc(N2CCCC2)nc2c1CCN(Cc1ccco1)CC2	8.76	-55.7
Cc1ccc(C(=O)N2C[C@H]3CCC[C@@]3(COCc3cccnc3)C2)s1	6.3	-7.06
COc1c(C2CCCN2Cc2cc(C)no2)c(C)nn1C (stereo not drawn)	3.61	18.1
Cn1nccc1C1CCN(Cc2csc(-c3ncccn3)n2)CC1	5.92	-10.6
Cc1nc(-c2ccccc2F)sc1C(=O)N1CCN(C)CC1	1.4	-0.463
CCN1CCC(CNCc2cc(OC)ccc2OC)C1 (stereo not drawn)	-3.93	-21.3
CC(C)c1n[nH]c(C2CN(C(=O)CCn3ccccc3=O)CCO2)n1 (stereo not drawn)	-1.85	10.2
CCN(CC)c1ccc(C(=O)N(C)Cc2c(C)noc2C)cn1	3.51	32.5
CN(C)S(=O)(=O)N1C[C@@H]2CC[C@H](C1)N(Cc1ccc3nsnc3c1)C2	-2.42	-1.59
O=C(C1CCOC1)N1C[C@H]2CN(Cc3nccs3)C[C@H]2C1 (stereo partly drawn)	-1.88	1.98
Cc1cccc2cc(CNCCCN3CCOCC3)c(=O)[nH]c12	0.253	-27.9
CCCc1nc(CN2CCN(Cc3noc(CCC)n3)CC2)no1	-5.2	-39.2
COc1ccc(CN(Cc2cncn2C)CC2CCCO2)cc1OC (stereo not drawn)	4.27	10.9
CNC(=O)[C@@]12CCCN(c3ncccn3)[C@@H]1CN(C(=O)NC(C)C)C2	1.62	-25.1
O=C(CCc1cccs1)N1CCCCC1Cn1cccn1 (stereo not drawn)	-2.77	1.06
CC1c2ncc(COc3cccnc3)n2CCN1C(=O)C1=CCCC1 (stereo not drawn)	-4.09	-30.8
CC(=O)Nc1nc(C(=O)NCc2ccc(N3CCCCCC3)nc2)cs1	6.56	-131
Cc1nn(C(C)C)c(C)c1NC(=O)c1ccncc1	-0.479	-15.8
COCC(=O)N(C)Cc1ccc(Cl)c(Cl)c1	-3.56	2.03
Cc1cncc(C(=O)N2CCCC(C(=O)CCc3ccccc3)C2)c1 (stereo not drawn)	13.2	-26.1

Compound	Percent Effect [1] [%]	Percent Effect [2] [%]
CN1N=C(C(=O)N(Cc2ccco2)C2CC2)CCC1=O	-2.73	1.36
O=C(Cn1c(=O)nc2n1C(=O)N(c1ccccc1)C2)Nc1ccccc1	-4	16.3
Cc1cccc(CCC(=O)N2CCOCC2c2c(C)n[nH]c2C)c1 (stereo not drawn)	3.91	-16.7
Cc1ccc2c(ccn2CCC(=O)N2CCC(C(N)=O)CC2)c1	0.842	-2.06
CCn1nc(CC(C)C)cc1C(=O)NCCn1cccc1	3.71	-3.77
O=C(C1SCCc2sccc21)N1CCC(O)CC1 (stereo not drawn)	5.25	-25.1
O=C(NCC1CC1)C1=NOC2(CCN(S(=O)(=O)c3cccs3)C2)C1 (stereo not drawn)	2.15	-4.25
O=C(NCCN1CCCCC1)c1nc(-c2ccc3cc[nH]c3c2)no1	6.42	-77.4
CC(C)n1ncc2c1NC(=O)CC21C(=O)Nc2c(Cl)cccc21 (stereo not drawn)	4.56	-7.34
O=C(c1ccc[nH]1)N1C[C@H]2CC[C@@H]1CN(c1ncccn1)C2	-4.31	-5.71
CC(=O)c1cccc(OCCCC(=O)NCC2CCCN2C)c1 (stereo not drawn)	-2.48	-4.3
CCn1cnnc1CNC(=O)N1CCOCC1	-11.7	7.05
Cc1cc(C)n(C2CN(CC(O)COc3ccc(F)cc3)C2)n1 (stereo not drawn)	-0.121	19.1
c1csc(-c2nc(CNC3CCc4ncnn4C3)cs2)c1 (stereo not drawn)	-3.43	-12.9
c1cncc(COCc2nnc3n2CCN(Cc2ccoc2)C3)c1	-0.0297	-40.3
CC(C)c1nc(CN2CCN(CC3CCCO3)CC2)cs1 (stereo not drawn)	-0.404	12
CCc1cnc(CN2CCC(N(C)Cc3noc(C4CC4)n3)C2)o1 (stereo not drawn)	-1.09	-33.4
c1ccc(CN2CCCC(c3nccnc3-n3ccnc3)C2)cc1 (stereo not drawn)	2.31	-2.34
CN1[C@@H](C(=O)NCC2CC2)C[C@@H]2CN(Cc3ccco3)C[C@@H]21	2.69	-1.45
CCCN1CCCn2nc(CNS(=O)(=O)c3cccc(C#N)c3)cc2C1	-1.36	28.5
Cc1cnn(CC(C)NCc2csc(-c3ccco3)n2)c1 (stereo not drawn)	2.75	1.53
Cc1nc(CNCC2CCCN2c2cccnn2)cs1 (stereo not drawn)	-0.7	15.4
O=C(CCO)N1CCOC2(CCCN(C(=O)c3ccco3)C2)C1 (stereo not drawn)	-4.34	-15.2
CCOC(=O)[C@]12CCCN(Cc3nccs3)C[C@H]1CN(CCN(C)C)C2	6.19	-7.56
